The test system of assay [1] is ABL1-phosphorylated.
The test system of assay [2] is ACVR1.
The test system of assay [3] is ACVR2A.
The test system of assay [4] is T1, ADCK3.
T1 construct: gene CABC1

The subject of assay [5] is ADCK4.
Assay [6] concerns AKT1.
The test system of assay [7] is AKT2.
The subject of assay [8] is AKT3.
Assay [9] relates to T2, AMPK-alpha1.
T2 construct: gene PRKAA1

Assay [10] deals with T3, ARK5.
T3 construct: gene NUAK1

The subject of assay [11] is T4, ASK1.
T4 construct: gene MAP3K5

Assay [12] has as its system T5, ASK2.
T5 construct: gene MAP3K6

For assay [13], the system named is AXL.

pKd: −log10 of the molar value.
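Also: kd values determined as follow-up on hits from a single-replicate KINOMEscan panel screen.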

As to `COc1ccccc1-c1ccc2c(NC(=O)C3CC3)n[nH]c2n1` [SB-711239], the pKd in assay [1] is below 5.00.

In [1], `O=C1NC(=O)C(N2CCc3ccccc32)=C1c1ccccc1Cl` [SB-373598] showed a pKd below 5.00.

In [2], `COc1ccc(C2=C(Nc3cccc(C(=O)O)c3)C(=O)NC2=O)cc1` [SB-390765] gave a pKd below 5.00.

In [2], `Cn1ccc2ncnc(Oc3cccc(C(=O)Nc4ccccc4)c3)c21` had a negative logarithm of the Kd (pKd) below 5.00.

In the case of `COc1cccc(NC(=O)NC2CCN(c3ccnc(Nc4ccc(F)cc4)n3)C2)c1` (stereo not shown) [GSK1379721], the negative-log Kd (pKd) in assay [3] was below 5.00.

With `CC1=C(C(=O)Nc2cc3cn[nH]c3cc2F)C(c2ccc(C(F)(F)F)cc2)CC(=O)N1` (stereo not shown) [GSK429286], the negative-log Kd (pKd) in [3] was below 5.00.

In the case of `NC(=O)c1nnc2ccccc2c1N`, the pKd in assay [4] was below 5.00.

On to `Cc1c(O)cccc1Nc1ccnc2ccc(C(F)(F)F)cc12.Cl` [GW466413], for which the pKd in [5] is 6.29.

Compound `Cc1cc(N2Cc3ccccc3C2)nc(Nc2ccc(S(=O)(=O)N3CCOCC3)cc2)n1.Cl` [GSK1669917] showed a pKd in assay [6] below 5.00.

The compound `CS(=O)(=O)c1ccc(-c2nc3n(c2-c2ccncc2)CCC3)cc1` [SKF-105942] gave a negative-log Kd (pKd) in assay [7] below 5.00.

`CCCc1ccc(S(=O)(=O)NC2CCN(c3ccnc(Nc4ccc(F)cc4)n3)C2)cc1` (stereo not shown) [GSK1379715] gave a pKd in assay [7] below 5.00.

Take `Nc1nc(-c2nccs2)c(-c2ccnc3ccccc23)s1` [GW693542]: the pKd in [8] is below 5.00.

Consider `Cc1c(Cn2ccn3c(=O)cc(N4CCOCC4)nc23)cccc1C(F)(F)F` [GSK2289044], for which the pKd in [8] was below 5.00.

On to `Cc1nnc(-c2ccc3occ(-c4ccc(S(C)=O)cc4)c3c2)[nH]1` (stereo not shown), for which, in assay [9], the negative-log Kd (pKd) was below 5.00.

In turn, `Cc1ccc(-c2cc(-c3c[nH]nc3-c3ccccn3)ccn2)cc1` [GW684088] gave a pKd in [10] below 5.00.

`CC(C)(C)c1ccc(C(=O)Nc2cn3cc(-c4cccnc4)ccc3n2)cc1`: the pKd in [11] is 7.19.

Turning to `CC(C)(C)c1ccc(C(=O)Nc2cn3cc(Cl)ccc3n2)cc1`, the negative logarithm of the Kd (pKd) in assay [11] is 5.82.

In assay [12], `CSc1nn2c(=O)cc(N3CCOCC3)nc2n1Cc1cccc(C(F)(F)F)c1C` [GSK2363608] showed a pKd below 5.00.

As for `O=c1cc(N2CCOCC2)nc2n(Cc3cccc(Cl)c3Cl)ccn12` [GSK2286295], in [13], the pKd is below 5.00.

By pKd is commonly meant −log10 of the Kd, conventionally taken in molar units.

Source of the values: publication PMC5540273 (PLoS ONE, 2017).
